This passage reports growth inhibition, inhibition and outcome results from PubChem BioAssay.

A number with no mark means an inactive call. For part of these data: Potency and affinity values are given separately. Calls of active or inactive are those of the source. Unless noted, how the calls were made is not given here.

The nature of experiment [1]: antimalarial activity against Dd2 strain (AID 2302;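 active means growth inhibition above 50% at the single 2 µM test dose, taken to imply half-maximal potency below 2 µM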;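 further: 0% = DMSO untreated growth and 100% = chloroquine plus artemisinin killed control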). Particulars: P. falciparum Dd2 in RBCs, LDH growth readout, 72 h; at 2 µM; hits give high values.
The nature of experiment [2]: human hepatoma cell viability loss – ATP luminescence, cytotoxicity control for P. falciparum antimalarial project, primary screen (AID 2303;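 active means inhibition above 50%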;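 further: 0% = DMSO wells and 100% = digitonin-killed cells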). Conditions: HepG2 viability, 24-48 h, at 10 µM, hits give high values.
Experiment [3] concerns the target L-lactate dehydrogenase (Plasmodium falciparum (isolate CDC / Honduras)) (UniProt Q27743). In words: PfLDH activity inhibition – cell lysate, 3D7 strain, counter-screen for P. falciparum growth inhibition project (AID 2304).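 Further: 0% = vehicle and 100% = reference inhibitor.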 Conditions: P. falciparum 3D7 crude extract, LDH APAD/NBT absorbance; at 2 µM; hits give high values.
Experiment [4] is described as follows: inhibition of 3D7 malaria parasite growth – strain 3D7 (AID 2306).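 Further: 0% = DMSO wells and 100% = chloroquine plus artemisinin control wells.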 Particulars: P. falciparum 3D7 erythrocytic growth, LDH absorbance, 72 h; at 2 µM; hits give high values.
For experiment [5], the target named is Calcium-dependent protein kinase 1 (Plasmodium falciparum (isolate 3D7)) (UniProt P62344). In words: PfCDPK1 kinase inhibitors, biochemical, TCAMS library (AID 1159585; cut-off not given, nearly all actives have IC50 up to about 0.98 µM;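 further: inhibitors leave more ATP so luminescence rises with inhibition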). Conditions: recombinant PfCDPK1, Kinase-Glo ATP depletion luminescence. (Kinase-Glo measures the ATP left after a reaction by luminescence.)
Chain of Calcium-dependent protein kinase 1 (Plasmodium falciparum (isolate 3D7)) (P62344 whole entry, looked up): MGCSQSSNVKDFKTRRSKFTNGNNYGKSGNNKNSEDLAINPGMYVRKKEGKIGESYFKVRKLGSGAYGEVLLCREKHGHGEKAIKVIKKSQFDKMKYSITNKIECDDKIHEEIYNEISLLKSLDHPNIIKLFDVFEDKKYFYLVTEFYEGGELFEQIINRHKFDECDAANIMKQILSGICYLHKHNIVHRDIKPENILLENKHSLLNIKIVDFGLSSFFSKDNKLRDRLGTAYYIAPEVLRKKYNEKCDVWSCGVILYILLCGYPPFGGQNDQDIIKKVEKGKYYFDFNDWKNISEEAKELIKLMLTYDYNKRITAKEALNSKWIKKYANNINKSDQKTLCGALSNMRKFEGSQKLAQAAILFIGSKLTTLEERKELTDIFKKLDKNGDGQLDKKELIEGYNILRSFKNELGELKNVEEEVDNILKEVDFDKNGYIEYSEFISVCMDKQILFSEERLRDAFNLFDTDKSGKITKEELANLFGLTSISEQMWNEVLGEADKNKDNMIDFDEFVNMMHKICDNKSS
The target in experiment [6] is Plasmodium falciparum protein kinase 6 (PK6, PF3D7_1337100) (UniProt Q8IDW1). In words: PfPK6 kinase inhibitors, biochemical, TCAMS library (AID 1159586). Conditions: recombinant PfPK6, Kinase-Glo ATP depletion luminescence.
Chain of Plasmodium falciparum protein kinase 6 (PK6, PF3D7_1337100) (Q8IDW1 1-305): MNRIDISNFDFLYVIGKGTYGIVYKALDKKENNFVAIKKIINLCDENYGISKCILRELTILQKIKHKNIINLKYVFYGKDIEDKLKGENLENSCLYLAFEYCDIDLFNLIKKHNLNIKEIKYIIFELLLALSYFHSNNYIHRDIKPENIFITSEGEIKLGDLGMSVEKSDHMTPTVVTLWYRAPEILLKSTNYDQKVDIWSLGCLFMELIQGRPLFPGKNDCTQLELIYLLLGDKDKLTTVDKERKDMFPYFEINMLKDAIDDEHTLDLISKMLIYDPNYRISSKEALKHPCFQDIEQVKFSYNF
Experiment [7] has as its target Protein kinase 7 (PK7), Plasmodium falciparum 3D7 (PF3D7_0213400) (UniProt Q7YTF7). In words: inhibition of Plasmodium PK7 catalytic activity – biochemical, TCAMS antimalarial set, Kinase-Glo luminescence (AID 1159587). Conditions: recombinant PfPK7, Kinase-Glo ATP depletion luminescence.
In experiment [8] the target is Calcium-dependent protein kinase 4 (Plasmodium falciparum (isolate 3D7)) (UniProt Q8IBS5). As to the kind of experiment: PfCDPK4 kinase inhibitors, biochemical, TCAMS library (AID 1159588; cut-off not given, nearly all actives have IC50 up to about 0.91 µM). Conditions: recombinant PfCDPK4, Kinase-Glo ATP depletion luminescence.
Chain of Calcium-dependent protein kinase 4 (Plasmodium falciparum (isolate 3D7)) (Q8IBS5 whole entry, looked up): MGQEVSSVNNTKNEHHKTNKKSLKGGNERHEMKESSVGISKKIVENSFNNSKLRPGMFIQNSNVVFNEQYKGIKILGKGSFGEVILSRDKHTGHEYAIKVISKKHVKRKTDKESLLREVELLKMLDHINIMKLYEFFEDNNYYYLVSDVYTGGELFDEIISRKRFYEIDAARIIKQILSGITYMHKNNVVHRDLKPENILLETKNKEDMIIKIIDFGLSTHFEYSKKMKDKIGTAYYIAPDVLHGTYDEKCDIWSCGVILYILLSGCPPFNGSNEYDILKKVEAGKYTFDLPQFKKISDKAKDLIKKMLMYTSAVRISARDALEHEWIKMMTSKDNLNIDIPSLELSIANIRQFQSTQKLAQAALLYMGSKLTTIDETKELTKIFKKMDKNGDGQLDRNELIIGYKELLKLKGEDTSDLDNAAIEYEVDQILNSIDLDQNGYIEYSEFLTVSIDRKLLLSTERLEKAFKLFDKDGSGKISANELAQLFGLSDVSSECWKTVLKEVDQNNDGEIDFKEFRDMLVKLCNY

Chain of Protein kinase 7 (PK7), Plasmodium falciparum 3D7 (PF3D7_0213400) (Q7YTF7 1-343): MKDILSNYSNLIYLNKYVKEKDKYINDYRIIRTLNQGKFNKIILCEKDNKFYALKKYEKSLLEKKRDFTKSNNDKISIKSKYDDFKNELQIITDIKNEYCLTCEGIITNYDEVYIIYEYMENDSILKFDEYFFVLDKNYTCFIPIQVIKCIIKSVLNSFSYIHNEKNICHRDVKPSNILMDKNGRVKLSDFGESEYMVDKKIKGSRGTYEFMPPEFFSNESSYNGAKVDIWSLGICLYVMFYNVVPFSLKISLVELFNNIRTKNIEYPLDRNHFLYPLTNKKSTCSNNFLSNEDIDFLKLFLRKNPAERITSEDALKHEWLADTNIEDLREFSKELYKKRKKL
Chain of L-lactate dehydrogenase (Plasmodium falciparum (isolate CDC / Honduras)) (Q27743 whole entry, looked up): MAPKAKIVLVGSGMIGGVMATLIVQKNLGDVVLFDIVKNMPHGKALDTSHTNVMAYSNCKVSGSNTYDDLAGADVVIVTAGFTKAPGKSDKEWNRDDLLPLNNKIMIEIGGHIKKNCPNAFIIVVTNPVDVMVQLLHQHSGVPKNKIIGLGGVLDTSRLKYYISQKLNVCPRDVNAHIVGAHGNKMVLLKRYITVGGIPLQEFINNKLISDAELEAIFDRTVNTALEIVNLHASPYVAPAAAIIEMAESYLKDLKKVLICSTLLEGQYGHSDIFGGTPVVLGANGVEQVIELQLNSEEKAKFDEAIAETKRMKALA

What is called inhibition is the relative decrease from the control value, in per cent. For the molecule `CCNc1cc(C(=O)N[C@@H](Cc2ccccc2)[C@H](O)CNCCc2cccc3ccccc23)cc(N2CCCC2=O)c1`, the growth inhibition is 39% in experiment [1] and 86% (active) in experiment [4]. The inhibition is 12% in experiment [2] and 3% in experiment [3]. The result in experiment [5], in experiment [6], in experiment [7] and in experiment [8] was inactive.
`Cc1ccc(C2=NNC3(S2)C(=O)N(C)c2ccccc23)cc1` (stereo not drawn): the growth inhibition in experiment [1] was 12%; in experiment [4], 82% (active). In addition, the figures for the inhibition in experiment [2] and in experiment [3] were 36% and 5%, respectively. The outcome in experiment [5], in experiment [6], in experiment [7] and in experiment [8] was inactive.
`CCC(CO)NCC(O)Cn1c2ccc(Br)cc2c2cc(Br)ccc21` (stereo not drawn): the growth inhibition in experiment [1] was 87% (active); in experiment [4], 100% (active). Besides, the inhibition in experiment [2] is 18%; in experiment [3], -6%. Moreover, the result in experiment [5], in experiment [6], in experiment [7] and in experiment [8] was inactive.
For `CCCNCc1ccc(-c2ccc(CN(CCOC)C(=O)CCCOCc3ccccc3)cc2)nc1`, the growth inhibition in experiment [1] was 13%; in experiment [4] it was 93% (active). Moreover, the values for the inhibition in experiment [2] and in experiment [3] were -2% and 2%, respectively. Besides, the outcome in experiment [5], in experiment [6], in experiment [7] and in experiment [8] was inactive.
Consider `O=C(NCCN1CCCC1)N1CCCN(c2ncnc3cc(-c4ccc(Cl)cc4)sc23)CC1`, for which the growth inhibition is 32% in experiment [1] and 96% (active) in experiment [4]. For the same molecule, the inhibition was 13% in experiment [2] and 6% in experiment [3]. The outcome in experiment [5], in experiment [6], in experiment [7] and in experiment [8] was inactive.
For `C=CCNC(=O)CCCN=C(N)N`, the values for the growth inhibition in experiment [1] and in experiment [4] were 12% and 98% (active), respectively. The inhibition in experiment [2] is -9%; in experiment [3], -1%. In addition, the result in experiment [5], in experiment [6], in experiment [7] and in experiment [8] was inactive.
Consider `Cc1cc(N2CCCC2)nc(Nc2ccc(NC(=O)c3ccccc3F)cc2)n1`, for which the results for the growth inhibition in experiment [1] and in experiment [4] were 44% and 98% (active), respectively. The inhibition was 36% in experiment [2] and -3% in experiment [3]. The result in experiment [5], in experiment [6], in experiment [7] and in experiment [8] was inactive.
Turning to `COc1ccc(S(=O)(=O)N2CCCC(C)C2)cc1N1CCN(C(=O)c2ccc([N+](=O)[O-])o2)CC1` (stereo not drawn), the growth inhibition is 4% in experiment [1] and 94% (active) in experiment [4]. The inhibition is -3% in experiment [2] and -2% in experiment [3]. The outcome in experiment [5], in experiment [6], in experiment [7] and in experiment [8] was inactive.
For the molecule `CC1CN(Cc2ccc(-c3ccc(-c4nc5ccc(F)cc5[nH]4)cc3)cc2)CC(C)O1` (stereo not drawn), the growth inhibition in experiment [1] was 93% (active); in experiment [4], 96% (active). Also, the values for the inhibition in experiment [2] and in experiment [3] were 40% and -1%, respectively. Besides, the result in experiment [5], in experiment [6], in experiment [7] and in experiment [8] was inactive.
As to `CN(c1ncc(-c2cccc(CNCc3ccccc3O)c2)cn1)C1CCCCC1`, the growth inhibition in experiment [1] is 71% (active); in experiment [4], 95% (active). The figures for the inhibition in experiment [2] and in experiment [3] were 12% and 3%, respectively. Further, the result in experiment [5], in experiment [6], in experiment [7] and in experiment [8] was inactive.
For the molecule `Cc1cc(N(C)CCN(C)C)nc(Nc2ccc(Cl)cc2)n1`, the growth inhibition was 14% in experiment [1] and 92% (active) in experiment [4]. The figures for the inhibition in experiment [2] and in experiment [3] were -1% and -3%, respectively. The result in experiment [5], in experiment [6], in experiment [7] and in experiment [8] was inactive.
As for `Cc1cccc2[nH]c(-c3ccc(-c4ccc(NC(=O)C(C)CN5CCN(C)CC5)cc4)s3)nc12` (stereo not drawn), the growth inhibition was 99% (active) in experiment [1] and 101% (active) in experiment [4]. Also, the inhibition was 17% in experiment [2] and -2% in experiment [3]. In addition, the outcome in experiment [5], in experiment [6], in experiment [7] and in experiment [8] was inactive.
`CCc1ccc(OCCCON2C(N)=NC(N)=NC2(C)C)cc1`: the growth inhibition in experiment [1] and in experiment [4] was 95% (active) each time. Further, the figures for the inhibition in experiment [2] and in experiment [3] were 64% (active) and -8%, respectively. Besides, the outcome in experiment [5], in experiment [6], in experiment [7] and in experiment [8] was inactive.
Turning to `N#Cc1ccc(-c2ccc(C(=O)NCCCCN3CC=C(c4ccc5c(c4OCC4CC4)CCCC5)CC3)cc2)cc1`, the growth inhibition in experiment [1] is 83% (active); in experiment [4] it was 100% (active). Also, the inhibition in experiment [2] is 22%; in experiment [3], 4%. For the same molecule, the result in experiment [5], in experiment [6], in experiment [7] and in experiment [8] was inactive.
Consider `COc1cccc(CCc2cccc(CNC(C)=O)c2)c1`, for which the figures for the growth inhibition in experiment [1] and in experiment [4] were -2% and 88% (active), respectively. The inhibition was 2% in experiment [2] and -2% in experiment [3]. Moreover, the result in experiment [5], in experiment [6], in experiment [7] and in experiment [8] was inactive.
In the case of `Cc1nnc2c(NC(=O)NC3CCCC3)cc3cc(-c4ccc(CN5CCCCC5)cc4)ccc3n12`, the growth inhibition in experiment [1] is 93% (active); in experiment [4] it was 99% (active). Further, the inhibition is 100% (active) in experiment [2] and -3% in experiment [3]. Besides, the result in experiment [5], in experiment [6], in experiment [7] and in experiment [8] was inactive.
For `O=C(N[C@@H](CC1CCCCC1)C(=O)NC1CC1)c1ccc(O)c(-c2cccc(C(F)(F)F)c2)c1`, the growth inhibition in experiment [1] is 47%; in experiment [4], 99% (active). Further, the figures for the inhibition in experiment [2] and in experiment [3] were -5% and -4%, respectively. Besides, the result in experiment [5], in experiment [6], in experiment [7] and in experiment [8] was inactive.
Consider `FC(F)(F)c1cnc(Sc2nnc(-c3ccncc3)o2)c(Cl)c1`, for which the growth inhibition in experiment [1] and in experiment [4] was 96% (active) each time. Further, the inhibition in experiment [2] is 10%; in experiment [3], 1%. The result in experiment [5], in experiment [6], in experiment [7] and in experiment [8] was inactive.
As to `CCc1cn(CCS(C)(=O)=O)c2ccc(C(=O)N[C@@H](Cc3ccccc3)[C@H](O)CNC(C)(C)CCCC(C)C)cc12`, the growth inhibition was 96% (active) in experiment [1] and 87% (active) in experiment [4]. Also, the inhibition was 16% in experiment [2] and -7% in experiment [3]. Further, the outcome in experiment [5], in experiment [6], in experiment [7] and in experiment [8] was inactive.
`O=C(NCc1ccco1)c1ccc(CN2CCN(C(c3ccccc3)c3ccccc3)CC2)cc1`: the growth inhibition in experiment [1] is 92% (active); in experiment [4], 96% (active). Moreover, the results for the inhibition in experiment [2] and in experiment [3] were 6% and -1%, respectively. Also, the result in experiment [5], in experiment [6], in experiment [7] and in experiment [8] was inactive.
With `CCN(CC)S(=O)(=O)c1cc(-c2ccc(=O)n(CC(=O)c3ccc(C)cc3)n2)ccc1C`, the growth inhibition is 66% (active) in experiment [1] and 86% (active) in experiment [4]. In addition, the results for the inhibition in experiment [2] and in experiment [3] were 6% and -3%, respectively. Moreover, the outcome in experiment [5], in experiment [6], in experiment [7] and in experiment [8] was inactive.
